# Measured values taken from the supplement of paper PMC9262897, “Low-cost anti-mycobacterial drug discovery using engineered E. coli” (Nature Communications, 2022).
# Where a name gives a salt, the structure may show the parent alone. ± gives the standard deviation of the averaged measurements.
# Tested on: E. coli TESEC Mtb Alr
# Assay: growth (OD600 after 10 h); higher = more growth (less inhibition)
# Details: arabinose 10000 nM; compound 0.1 mM; raw OD600 reference: median of DMSO wells 0.264, cell-free background 0.041
# Procedure: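 TESEC Mtb Alr E. coli, or the Alr+ wild-type control, in 384-well plates with Prestwick library compounds at 0.1 mM and 1% DMSO, across arabinose induction levels of 1E3 to 1E7 nM. Growth is read as OD600 after 10 h at 37 °C in triplicate biological replicates.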
row,SMILES,growth
1,c1ccc(CN(CC2=NCCN2)c2ccccc2)cc1 [Antazoline hydrochloride],0.254 ± 0.0091
2,CCCc1nc2c(C)cc(-c3nc4ccccc4n3C)cc2n1Cc1ccc(-c2ccccc2C(=O)O)cc1 [Telmisartan],0.291 ± 0.011
3,Nc1nc(F)nc2c1ncn2[C@@H]1O[C@H](CO)[C@@H](O)[C@@H]1O [Fludarabine],0.241 ± 0.0025
4,CN1CCOC(c2ccccc2)c2ccccc2C1 (configuration not stated) [Nefopam hydrochloride],0.263 ± 0.003
5,NCCCC(O)(P(=O)(O)O)P(=O)(O)O [Alendronate sodium],0.265 ± 0.007
6,Clc1ccccc1C(c1ccccc1)(c1ccccc1)n1ccnc1 [Clotrimazole],0.0452 ± 0.00099
7,"O=C1c2cccc(O)c2C(=O)c2c(O)cccc21 [1,8-Dihydroxyanthraquinone]",0.0699 ± 0.015
8,CC(N/C(=N\C#N)Nc1ccncc1)C(C)(C)C (configuration not stated) [Pinacidil],0.257 ± 0.0097
9,COc1ccc2c(c1)c(CC(=O)OCC(=O)O)c(C)n2C(=O)c1ccc(Cl)cc1 [Acemetacin],0.195 ± 0.0045
10,O=C(O)c1ccccc1C(=O)Nc1ccc(S(=O)(=O)Nc2nccs2)cc1 [Phthalylsulfathiazole],0.266 ± 0.022
11,c1ccc2c(c1)CCCC2C1=NCCN1 (configuration not stated) [Tetrahydrozoline hydrochloride],0.247 ± 0.0046
12,Cc1nnc(NS(=O)(=O)c2ccc(N)cc2)s1 [Sulfamethizole],0.236 ± 0.004
